These entries were drawn from the full list.
aSyn 5UTR act: Activators working through SNCA 5'UTR binding (MLPCN); 7.1% of 300,000 active; activity score, % (tested at 7.5 µM), hits read low; alpha-synuclein 5'UTR reporter, activators screen; in the data active = activity score below about -60%
* marks the source's active call; other numbers are inactive results.

How did Oc1ccc(/C=N/Nc2ccc(Cl)nn2)cc1O do in these assays?
aSyn 5UTR act: -134*

Results for O=C(O)[C@@H]1CCCC[C@@H]1C(=O)N1CCc2ccccc2C1CN1C(=O)c2ccccc2C1=O (stereo partly specified) ?
aSyn 5UTR act: 68

How did Cc1cc2nc(-c3ccc(NC(=O)C(C)C)cc3)oc2cc1C do in these assays?
aSyn 5UTR act: -196*

What do the screens show for `C=CCn1c(NCc2ccc(N(C)C)cc2)nc2ccccc21`?
aSyn 5UTR act: -63*

How did O=C(N/N=C/c1ccc(O)cc1)c1cccc(N/N=C/c2ccc(O)cc2)c1 do in these assays?
aSyn 5UTR act: -108*

What do the screens show for `OCCOCCNc1ncnc2c1cnn2-c1ccccc1`?
aSyn 5UTR act: -137*

What do the screens show for `CC(=O)Nc1ccc(-c2csc(NCc3ccco3)n2)cc1`?
aSyn 5UTR act: -138*

How did COCCN(C(=O)c1ccccc1F)c1nc(-c2ccc(OC)cc2)cs1 do in these assays?
aSyn 5UTR act: -73*

How did Cc1ccc(-c2cc(C(=O)N3CCN(c4ccccc4O)CC3)c3ccccc3n2)o1 do in these assays?
aSyn 5UTR act: -81*

Results for Cc1oc2ccc(O)cc2c1C(=O)c1ccc(Br)cc1 ?
aSyn 5UTR act: -62*

What do the screens show for `COc1ncccc1-c1nnn(-c2ccccc2Br)n1`?
aSyn 5UTR act: -88*

What do the screens show for `Cc1ccc(S(=O)(=O)C2(C(=O)Nc3ccc(C(C)C)cc3)CC2)cc1`?
aSyn 5UTR act: -77*

What do the screens show for `CCOc1ccc(C(=O)N[C@H](C(=O)Nc2cccc(S(=O)(=O)N3CCCCC3)c2)C(C)C)cc1`?
aSyn 5UTR act: 76

What do the screens show for `NC(=O)c1ccccc1NC(=S)NC(=O)c1ccc(Br)o1`?
aSyn 5UTR act: -124*

How did Cc1cccc(NC(=O)Nc2cc(C)cc(C)n2)c1 do in these assays?
aSyn 5UTR act: -184*

What do the screens show for `CC(=O)Nc1ccc2nc3ccccc3nc2c1`?
aSyn 5UTR act: -82*

How did O=C(NCCc1ccccc1)c1n[nH]c2ccccc12 do in these assays?
aSyn 5UTR act: -144*

What do the screens show for `Cn1c(C(=O)NCc2cccs2)cc2oc3ccccc3c21`?
aSyn 5UTR act: -261*

What do the screens show for `O=C(CCNC(=O)c1ccccc1Cl)Nc1nc2ccccc2s1`?
aSyn 5UTR act: -83*

How did Cc1cccc(NC(=O)Nc2cccc(F)c2)n1 do in these assays?
aSyn 5UTR act: -119*

How did Cc1nc(NC(C)C)c2cnn(CCc3ccccc3)c2n1 do in these assays?
aSyn 5UTR act: -133*

How did CNc1ncc(C(=O)c2ccc(F)cc2)s1 do in these assays?
aSyn 5UTR act: -112*

How did Cc1csc(NC(=O)CSc2nnc(-c3ccncc3)o2)n1 do in these assays?
aSyn 5UTR act: -99*

What do the screens show for `O=C(NCc1ccccc1)c1cc(-c2cccc(O)c2)on1`?
aSyn 5UTR act: -66*

What do the screens show for `COc1cccc(-c2nc(=S)c3c(o2)CCCC3)c1`?
aSyn 5UTR act: -118*

What do the screens show for `O=C(N/N=C/c1ccccc1[N+](=O)[O-])C(=O)N1CCCC1`?
aSyn 5UTR act: -72*

What do the screens show for `O=C1C2C3C=CC(C3)C2C(=O)N1c1ccc(-c2nc3ccccc3o2)cc1` (stereo unspecified)?
aSyn 5UTR act: -152*

How did O=C(Nc1nc(-c2ccccc2)cs1)C1CCCO1 (stereo unspecified) do in these assays?
aSyn 5UTR act: -66*

Results for COc1cccc(C(=O)Nc2nnc(C3CCCO3)s2)c1 (stereo unspecified) ?
aSyn 5UTR act: -99*

How did FC(F)Oc1ccccc1/C=N/n1cnc2ccccc21 do in these assays?
aSyn 5UTR act: -191*

Results for Cc1ccc(Cl)c2sc(NC(=O)C3=COCCO3)nc12 ?
aSyn 5UTR act: -79*

How did CC(=O)N1CCN(c2ccc(NC(=O)c3ccccc3)cc2)CC1 do in these assays?
aSyn 5UTR act: -106*

Results for COC(=O)c1cn[nH]c1NC(=S)Nc1ccc(Cl)c(Cl)c1 ?
aSyn 5UTR act: -101*

What do the screens show for `CCc1ccc(C(=O)c2cc3ccc(O)cc3oc2=O)cc1`?
aSyn 5UTR act: -106*

How did CCN(CC)c1ccc(NC(=O)/C=C\c2ccccc2Cl)cc1 do in these assays?
aSyn 5UTR act: -190*

How did Cc1ccccc1NC(=O)OCc1ccccc1 do in these assays?
aSyn 5UTR act: -84*

Results for CC(=O)N(C)c1ccc(NC(=O)Nc2ccc(C)cc2)cc1 ?
aSyn 5UTR act: -76*

Results for CCc1ccc(C(=O)NNc2ccccc2F)cc1 ?
aSyn 5UTR act: -83*

Results for N#Cc1cn(-c2ccccc2)nc1-c1ccc2c(c1)OCCO2 ?
aSyn 5UTR act: -184*

How did O=C(Nc1ccc(C2CC2(Cl)Cl)cc1)c1ccccc1Br (stereo unspecified) do in these assays?
aSyn 5UTR act: -73*

How did c1csc(-c2cn3ccc4ccccc4c3n2)c1 do in these assays?
aSyn 5UTR act: -209*

Results for CC(C)(C)SCCNC(=O)/C=C/c1ccc(F)cc1 ?
aSyn 5UTR act: -68*

How did O=[N+]([O-])c1cc(S(=O)(=O)/N=C(/c2ccccc2)N2CCOCC2)ccc1Cl do in these assays?
aSyn 5UTR act: -83*

How did O=C(Nc1ccc2ncccc2c1)Nc1ccc2ncccc2c1 do in these assays?
aSyn 5UTR act: -179*

What do the screens show for `CN(C)c1ccc(C(=O)N/N=C/c2ccccn2)cc1`?
aSyn 5UTR act: -85*

How did O=C(NNC(=O)c1cccs1)c1ccc(Br)cc1 do in these assays?
aSyn 5UTR act: -78*

What do the screens show for `COc1ccc(C)c2sc(=NC(=O)c3cccc(N4C(=O)CCC4=O)c3)n(C)c12`?
aSyn 5UTR act: -93*

How did Cc1ccc(OCC(=O)O/N=C(\N)c2cccnc2)cc1 do in these assays?
aSyn 5UTR act: -88*

What do the screens show for `O=C(Nc1ccc(F)cc1F)c1csc(-c2cccs2)n1`?
aSyn 5UTR act: -270*

How did CCOc1ccc2oc(C(=O)Nc3cc(C)ccn3)c(C)c2c1 do in these assays?
aSyn 5UTR act: -67*

How did Cc1ccc(CN=c2c([N+](=O)[O-])nn(-c3ccc(Cl)cc3)n2O)cc1 do in these assays?
aSyn 5UTR act: -69*

What do the screens show for `Nc1nc(N2CCN(C(=O)c3ccco3)CC2)nc2ccccc12`?
aSyn 5UTR act: -102*

How did Cc1ccc(Nc2nc(N)nc(CC#N)n2)cc1 do in these assays?
aSyn 5UTR act: -118*

What do the screens show for `O=C(COc1ccccc1)Nc1ccc2c(c1)nc1n2CCOC1`?
aSyn 5UTR act: -85*

What do the screens show for `CC1(C)Cc2c(sc(NC(=O)Nc3ccccc3)c2C(N)=O)CO1`?
aSyn 5UTR act: -158*

How did CNc1nc(-c2ccc3c(c2)CCN3C(=O)c2ccccc2F)cs1 do in these assays?
aSyn 5UTR act: -90*

Results for C/C(=N\Nc1nc2ccccc2[nH]1)c1ccc(N2CCOCC2)cc1 ?
aSyn 5UTR act: -163*

What do the screens show for `Cc1ccc(OCCn2c(NC(=O)c3ccco3)nc3ccccc32)cc1`?
aSyn 5UTR act: 67

What do the screens show for `Cc1cc(NCCCN2CCOCC2)n2ncc(-c3ccccc3)c2n1`?
aSyn 5UTR act: -95*

What do the screens show for `CC(C)c1ccc(OCc2ccc(C(=O)O)o2)cc1`?
aSyn 5UTR act: -94*

What do the screens show for `CCCOC(=O)c1ccc(NC(=O)c2ccoc2C)cc1`?
aSyn 5UTR act: -154*

Results for COc1ccc(-c2csc(/C(C#N)=C/Nc3cc4oc5ccccc5c4cc3OC)n2)cc1 ?
aSyn 5UTR act: 43

Compound activity (PubChem BioAssay)
